# L major viab: Leishmania major promastigote growth inhibition, primary screen; Leishmania major promastigotes, resazurin fluorescence viability; inhibition, % at 10 µM; 200,000 tested, 9% active; in the data active = inhibition above about 50%;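 note: promastigotes grown with compound for 44 hours at 28 °C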
# WT yeast gro inh: growth inhibition of WT strain, primary screen, mitochondrial fusion inhibitor project, WT and mutant strains, chemical genetic; inhibition, % at 10 µM; mitochondrial fusion phenotypic screen; 190,000 tested, 2.1% active; AID 1362, 2008; in the data active = inhibition above about 58%; tested in S. cerevisiae
# RAM network inh: inhibitors of the yeast RAM network, primary screen, dse1pr::URA3 reporter, 5-FOA selection | 190,000 tested, 1.8% active | inhibition, % at 50 µM | S. cerevisiae dse1pr::URA3 reporter, 5-FOA growth OD615, 2 d; analog-sensitive cbk1-as2 kinase mutant strain;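 active = inhibition above a set limit, 3 SD over mean compound inhibition, cut at about 8.4% in these data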;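 note: 0% = DMSO-only wells with no growth and 100% = 10 µM 1-NA-PP1 full growth; inhibition rescues growth on 5-FOA so higher OD means more RAM inhibition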
# CHOP inhibitor: inhibitors of CHOP promoter induction, primary screen, cell-based, unfolded protein response, luciferase reporter; inhibition, % at 10 µM; CHO-K1 CHOP-promoter luciferase, tunicamycin-induced, 15-18 h; 220,000 tested, 3.8% active; AID 2732, 2010;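 active = compounds that reduced the stress-induced luciferase reporter signal by more than about 70% of percent inhibition, limit read from the data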;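 note: 0% = tunicamycin plus vehicle and 100% = wells without tunicamycin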
# Numbers without * were called inactive; · = no result given. A selection: hits, their analogues and other compounds. The true share with any hit is near 13%.
SMILES,L major viab,WT yeast gro inh,RAM network inh,CHOP inhibitor
COc1ccc(C(=O)OCCNC(=O)c2ccncc2)cc1OC,1,-12,2,5
CN(C)c1ccc(-c2n(C)c3ccccc3[n+]2C)cc1,100*,-1,1,-4
Cc1nn2c(CN(C(=O)CN3CCOCC3)c3ccccc3)nnc2c2ccccc12,-2,21,0,10
O=c1[nH]n2c(=O)c3c([nH]c2c1N=Nc1cccc(Cl)c1)CCCC3,-6,3,2,-7
CCN(CC(=O)N1CCN(c2ccccc2)CC1)S(=O)(=O)c1ccc(C)cc1,13,2,1,20
COc1cc(/C=C(\C#N)c2nc3ccccc3[nH]2)cc(Br)c1OCc1ccccc1,48,35,2,46
CC(=O)c1c(C)[nH]c(C(=O)CSc2nnc(C)s2)c1C,4,2,3,24
Cc1cc(Cl)ccc1Oc1ccc(C(N)=O)cc1[N+](=O)[O-],47,-10,3,81*
CCOc1ccc(N(CC(=O)Nc2cccc(F)c2)S(=O)(=O)c2c(C)noc2C)cc1,22,8,2,72*
N/C(=N\OC(=O)c1csnn1)c1ccc(C(F)(F)F)cc1,·,·,·,-13
O=C(Nc1ccccc1)C1=C[C@@H](c2ccc(Br)cc2)C[C@@H](OCc2ccc(CO)cc2)O1,56*,51,9.4*,-14
OC1(Cc2ccccc2)CCNCC1,·,·,·,-20
CC(C)(CO)NC(=O)Nc1ccc(Cl)c(Cl)c1,10,-18,0,13
N/C(=N\OC(=O)c1ccco1)c1cccc(Br)c1,5,26,0,19
O=C(Nn1c(Cc2ccccc2)nc2ccccc2c1=O)c1c(O)c2cccc3c2n(c1=O)CCC3,23,68*,3,39
Cc1ccccc1CSCc1nc2ccccc2[nH]1,9,56,3,1
Cc1sc2nc(CSCC(=O)N(CCC#N)c3ccccc3)[nH]c(=O)c2c1C,0,-12,4,0
CCn1c(COc2cccc3cccnc23)nnc1SCC(=O)O,-5,13,3,10
Cc1cccc2cc(C(c3nnnn3Cc3ccccc3)N3CCCc4ccccc43)c(=O)[nH]c12 (stereo not given),5,-4,6,77*
c1ccc(OCCOc2cccc3cccnc23)cc1,-3,7,1,7
Cc1ccc(-n2nnnc2SCc2nc3sc(C)c(C)c3c(=O)[nH]2)cc1,58*,-8,3,43
c1ccc(CN2CCN(Cc3nnc(-c4ccccc4)o3)CC2)cc1,80*,-7,0,9
CCCOC(=O)c1ccc(NC(=O)CCOc2ccccc2)cc1,31,17,-1,44
Cc1ccc2c(CSc3nnc(C4CC4)n3N)cc(=O)oc2c1C,0,96*,2,-4
Cc1ccc(S(=O)(=O)Nc2cc(=O)[nH]c(SCc3ccc(Cl)cc3)n2)cc1,0,-1,2,86*
SMILES,L major viab,WT yeast gro inh,RAM network inh,CHOP inhibitor
CCc1cc2c(=O)c(-c3cscn3)coc2cc1O,14,69*,2,-45
CCOc1ccc(CN2CCN(Cc3cc4ccccc4[nH]3)CC2CCO)cc1 (stereo not given),79*,18,-1,63
CN(C(=O)Cc1c[nH]c2ccccc12)C(C(=O)Nc1ccc2c(c1)OCO2)c1ccccc1 (stereo not given),61*,2,5,20
CC(NC(=S)Nc1ccccc1Cl)C(c1cccs1)N1CCCC1 (stereo not given),84*,24,0,18
O=C(O)CCN1CCOCC1,-1,-5,0,-17
O=C(c1cnccn1)N1CCc2c([nH]c3ccccc23)C1c1cccc(Cl)c1 (stereo not given),46,61*,2,-3
COC(=O)c1ccc2c(c1O)C(=O)c1ccccc1C2=O,84*,66*,0,21
O=c1c2ccccc2cnn1Cc1n[nH]c(=S)n1-c1ccccc1,-8,-9,0,-4
O=c1oc2c(-c3ccc([N+](=O)[O-])cc3)cc(O)cc2s1,·,·,·,13
CCCCNS(=O)(=O)c1ccc2nc(SCC(=O)Nc3ccccc3Cl)[nH]c2c1,9,11,9.4*,46
Cn1c(N)c(C(=O)COC(=O)CSc2cccc3cccc(Cl)c23)c(=O)n(C)c1=O,-4,-55,5,36
O=Nc1c2ccc[nH]c-2c2ccc([N+](=O)[O-])cc12,12,-1,1,31
Brc1ccc2ncnc(NCc3ccco3)c2c1,55*,-13,0,56
Cc1cc(C)c(S(=O)(=O)n2ccc(-c3ccc(OCCN(C)c4ccccn4)cc3)n2)c(C)c1,28,-2,-2,27
Cc1ccc(NC2=C(Cl)C(=O)c3ccccc3C2=O)cc1,9,15,3,7
COc1cccc(F)c1C(=O)NC(=O)Nc1ccc2nc(C)oc2c1,·,·,·,0
O=C1CCCC2=C1C(O)(C(F)(F)F)C(=O)N2Cc1ccccc1 (stereo not given),61*,-3,-1,-3
C#CCNC(=O)C1=C[C@@H](c2ccc(Br)cc2)C[C@@H](OCCCCO)O1,4,8,1,28
Cc1cc(C(=O)N/N=C/c2ccco2)c2ccccc2n1,15,-3,1,18
O=C(COc1ccc(-n2ccnc2)cc1)Nc1cccc(Cl)c1,42,-15,1,10
Cc1ccc(S(=O)(=O)c2c(C)nn(C(C)(C)C)c2OC(=O)c2ccco2)cc1,-3,7,7,22
O=C(Nc1ccccc1)Nc1nnc(SCc2ccc(Cl)cc2)s1,-6,-9,2,90*
COc1cc(S(=O)(=O)n2cnc(C)c2)ccc1Br,-1,0,2,4
NCCCC[C@H](N)c1nnc([C@H](CCC(=O)O)NC(=O)C2CCNCC2)o1,-6,2,2,19
O=C(Cc1ccccc1)NC(=S)Nc1cc(C(F)(F)F)ccc1Cl,-5,11,4,95*
SMILES,L major viab,WT yeast gro inh,RAM network inh,CHOP inhibitor
O=C(Nc1cccc(Cl)c1N1CCCC1)c1ccc([N+](=O)[O-])o1,87*,16,7,27
CCCNC(=O)c1c(N)n(-c2cccc(OC)c2)c2nc3ccccc3nc12,27,10,4,89*
CCN(CCCNC(=O)CCc1nc(-c2ccc(C)cc2)no1)c1cccc(C)c1,-2,64*,0,71*
CCCCOC(C)n1cc(F)c(=O)[nH]c1=O (stereo not given),-5,-19,-1,-5
O=c1[nH]nc(Cc2ccc(-c3cccc(Cl)c3)o2)c2ccccc12,-2,-14,4,72*
COC(=O)c1sc(SC)c(-c2ccon2)c1C,·,·,·,22
O=C(CN1CCCc2ccccc21)N/N=C/c1ccc(F)cc1F,·,·,·,45
CCn1c(Cl)c(C=O)s/c1=N\S(=O)(=O)c1ccccc1,·,·,·,105*
CC1=[N+]([O-])C(C)(C)C(c2ccc(Br)cc2)=[N+]1[O-],15,-15,0,43

# Compound activity deposited in PubChem BioAssay by several laboratories.
